High-throughput results (PubChem)
This is a sample that favours compounds with a hit; in the whole collection about 0.43% have one here.
GAA inhib – alpha-glucosidase (human) inhibition; P10253; purified human GAA, 4-MU-alpha-glucoside fluorescence; Potency, µM (top dose mostly 76.9 µM), without a hit: top-dose activity change, negative = inhibition, hits mostly inhibitors; 200,000 tested, 0.005% active; AID 1466;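 also: potency is read from the fitted curve at half-maximal effect; plate controls were uninhibited enzyme wells for no effect and no-enzyme background for full effect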
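Human enzyme at 4 nM with 400 uM 4-methylumbelliferyl-alpha-D-pyranoside, citrate/phosphate buffer pH 5.0, 0.005% Tween-20, 20 min at room temperature. Compounds up to 77 uM. 4-MU fluorescence (Ex 365/Em 440) read after NaOH/glycine stop; AC50 from Hill fit.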
GLA spleen mod – inhibitors or activators of human alpha-galactosidase in spleen homogenate; P06280; Potency, µM (series often up to 80 µM), inactives show top-dose activity change, negative = inhibition, actives largely listed as inhibitors; human spleen homogenate, 4MU-alpha-Gal fluorescence, 40 min; 240,000 tested, 0.008% active;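 also: potency is read from the fitted curve at half-maximal effect; 0% = enzyme with vehicle and -100% = no enzyme basal signal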
Target sequence (P06280 32-429 limits assumed): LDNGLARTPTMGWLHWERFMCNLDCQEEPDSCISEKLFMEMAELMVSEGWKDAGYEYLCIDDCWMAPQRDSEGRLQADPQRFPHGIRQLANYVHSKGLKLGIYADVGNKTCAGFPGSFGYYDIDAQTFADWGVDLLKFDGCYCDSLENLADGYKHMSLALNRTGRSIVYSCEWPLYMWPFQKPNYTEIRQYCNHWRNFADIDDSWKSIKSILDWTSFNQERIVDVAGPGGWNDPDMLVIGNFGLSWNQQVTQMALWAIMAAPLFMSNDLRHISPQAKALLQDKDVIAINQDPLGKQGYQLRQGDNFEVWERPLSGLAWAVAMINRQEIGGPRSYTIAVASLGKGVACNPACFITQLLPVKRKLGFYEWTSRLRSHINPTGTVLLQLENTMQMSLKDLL
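Human spleen homogenate (1 ug) was the enzyme source, with 4-methylumbelliferyl-alpha-D-galactopyranoside (1 mM final) in pH 5.0 citrate buffer with 0.01% Tween-20. Compounds were titrated; after 40 min at 37C, NaOH/glycine stop, 4-MU fluorescence read; AC50 from Hill fits.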
GAA glycogen mod – inhibitors or activators of human alpha-glucosidase glycogen cleavage | recombinant GAA, glycogen substrate, Amplex Red glucose oxidase fluorescence | 300,000 tested, 0.38% active | P10253 | Potency, µM (titrated, usually from 76.4 µM), for the others: top-dose activity change, negative = inhibition, most hits filed as inhibitors;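 also: potency is read from the fitted curve at half-maximal effect; 0% = full enzyme reaction and -100% = no-enzyme basal signal; the screen sought inhibitors and activators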
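Natural-substrate format: glycogen cleavage by 4 nM human enzyme, glucose read by Amplex Red coupling (Ex 573, Em 610 nm). Normalized to enzyme and no-enzyme controls.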
N370S GC mod – N370S glucocerebrosidase modulation, Gaucher chaperone candidate. Potency, µM (titrated, usually from 59.4 µM), for the others: top-dose activity change, negative = inhibition, hits mostly inhibitors. 330,000 tested, 0.092% active. N370S GC spleen homogenate, 4MU-glucoside fluorescence;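 also: potency is read from the fitted curve at half-maximal effect; 0% = full enzyme activity and -100% = no enzyme basal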
aGlu spleen mod – lysosomal alpha-glucosidase (human) modulation; P10253; human spleen homogenate, 4-MU-alpha-glucoside fluorescence; Potency, µM (titrated, usually from 79.9 µM), without a hit: at the highest dose activity change, negative = inhibition, actives largely listed as inhibitors; 240,000 tested, 0.006% active; AID 2112;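 also: potency is read from the fitted curve at half-maximal effect; 0% = enzyme with vehicle and -100% = no enzyme basal signal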
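Compounds were titrated against alpha-glucosidase in spleen homogenate at pH 5.0, with 1 mM 4-methylumbelliferyl substrate for 40 min at 37 C. Reactions were quenched with pH 10 NaOH/glycine and fluorescence measured.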
GLA inh pH 4.5 – blocks human alpha-galactosidase A at pH 4.5 | 230,000 tested, under 10 active | activity change, negative = inhibition, % at 105 µM | AID 1467 | purified enzyme, 4-MU-alpha-Gal fluorescence, pH 4.5 | P06280;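 also: 0% = full activity with enzyme and -100% = basal without enzyme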
Numbers without * were called inactive; ? = inconclusive; nt = no result shown; [ ] = remark or other dose. Calls follow the shape of the dose curve; as a rule, active = well fitted curve in the direction sought with a large enough effect; inconclusive = small, poorly fitted or top-dose-only effect, or another doubt; inactive = no such curve, though single readings can be large; an effect the other way counts as inactive or inconclusive.

SMILES	GAA inhib	GLA spleen mod	GAA glycogen mod	N370S GC mod	aGlu spleen mod	GLA inh pH 4.5
CCC(C)C(N)C(=O)NC(CC(N)=O)C(=O)NC(CC(C)C)C(=O)NC(CCCCN)C(=O)NC(C)C(=O)NC(CC(C)C)C(=O)NC(C)C(=O)NC(C)C(=O)NC(CC(C)C)C(=O)NC(C)C(=O)NC(CCCCN)C(=O)NC(CCCCN)C(=O)NC(C(=O)NC(CC(C)C)C(N)=O)C(C)CC (configuration not stated)	nt	0.7%	nt	-4.1%	-1.2%	nt
Cc1ccc2nc(-c3ccc(SCC(=O)N4CCc5ccccc54)nc3)[nH]c2c1	4.5%	3.8%	-6.2%	3.16µM*	-2.7%	-4.2
C[N+]1(Cc2ccccc2)CCC(C(=O)OCC2CCCC2)CC1 (configuration not stated)	nt	-13.2%	nt	6.0%	5.4%	nt
Cc1cccc(Cn2c(C)c(C)c3cc(C(=O)NCCN4CCOCC4)ccc32)c1	nt	nt	-0.7%[76.3 µM]	?	nt	nt
Cc1c(NC(C)c2ccccc2O)c(=O)n(-c2ccccc2)n1C (configuration not stated)	-1.7%	6.8%	28.2µM*	-11.1%	-3.5%	-2.3
Cc1ccc(NNC(=O)c2c(F)cccc2Cl)cc1C	nt	2.0%	25.1µM*	10.1%	-1.8%	-11.1
O=C(NC(=S)Nc1cccc2c(O)cccc12)c1ccccc1[N+](=O)[O-]	nt	nt	10µM*	-8.7%	nt	nt
Cc1sc2nc(N)sc2c1C	-5.4%	-7.7%	17.6µM*	0.8%	-0.4%	-16.4
COc1ccc2[nH]c(C(=O)O)c(NS(=O)(=O)c3ccc(OC)c(OC)c3)c2c1	4.1%	-2.6%	3.98µM*	-2.8%	-5.7%	-2.8
O=c1ccc2cc3ccoc3cc2o1	nt	-9.7%	-5.8%[76.3 µM]	3.5%	13.7%	-2.6
CCc1cc(-c2n[nH]c(C)c2-c2nc3ccccc3n2C)c(O)cc1O	?	-8.9%	?	-20.8%	-6.2%	-8.6
COc1ccc(NC(=S)NNC(=S)Nc2cccc(C(F)(F)F)c2)cc1	-5.7%	-4.8%	4.47µM*	-19.2%	4.2%	-12.1
COc1ccc(N=Cc2c(O)c3ccccc3n2C(C)=O)cc1	nt	-0.9%	-28.3%	-0.8%	-0.9%	-8.9
CCn1c(SCC(=O)c2ccc(O)c(O)c2)nnc1-c1ccc(C)cc1	-4.7%	-6.7%	12.5µM*	-17.0%	-4.0%	3.4
N#CC(Cc1ccc(O)c(O)c1)C(=O)N1CCc2ccccc21 (configuration not stated)	nt	0.5%	nt	-6.0%	6.1%	-2.7
CN(C)NC(=O)c1ccsc1NC(=O)c1ccc(S(=O)(=O)N(C)C)cc1	nt	-1.8%	5.62µM*	-7.4%	-2.9%	3.0
C/C(=C\C(=O)c1cccnc1)Nc1ccc(O)cc1	-10.6%	-5.5%	14µM*	-26.5%	-12.3%	-15.1
Cc1[nH]n(-c2ccc(Cl)c(Cl)c2)c(=O)c1CCO	-4.9%	-4.8%	22.4µM*	-3.6%	-4.0%	2.2
Cc1cc(=O)[nH]c(N/N=C/c2c[nH]c3ccccc23)n1	-19.5%	-0.9%	-25.7%	-0.8%	0.0%	0.9
O=C(O)c1cc(NCc2cccs2)ccc1N1CCOCC1	-4.7%	-2.5%	9.92µM*	-2.9%	-3.2%	2.2
COc1cc(/C=N/Nc2nncn2/N=C/c2ccc(O)c(OC)c2)ccc1O	0.7%	1.1%	10µM*	-6.6%	-5.4%	-2.7
COc1cccc(/C=N/c2oc(-c3ccccc3)cc2C#N)c1O	-3.7%	1.6%	28µM*	-16.2%	-8.3%	-10.6
CSCC[C@H](NC(=O)[C@H](CC(C)C)NC(=O)[C@@H]1CCCN1C(=O)[C@H](Cc1ccccc1)NC(=O)[C@H](Cc1ccccc1)NC(=O)[C@@H]1CCC(=O)N1)C(N)=O	nt	13.7%	nt	2.8%	12.1%	nt
CN(CCCC(=O)O)S(=O)(=O)c1ccc2c(c1)C(=O)c1cc(S(=O)(=O)N(C)CCCC(=O)O)ccc1-2	nt	nt	25.1µM*	-4.7%	nt	nt
CCCCCCCCCCCCCCCCn1cc[n+](Cc2ccccc2)c1C	nt	11.7%	nt	-4.6%	-5.2%	nt
Cc1c(NC2=C(Cl)C(=O)N(c3ccccc3Cl)C2=O)c(=O)n(-c2ccccc2)n1C	-4.1%	10.5%	-0.1%	-0.4%	4.2%	-16.0
Cc1ccc(NS(=O)(=O)c2ccc(N3CCN(c4ccc(O)cc4)CC3)c([N+](=O)[O-])c2)c(C)c1	-3.6%	3.7%	?	14.1µM*	0.7%	-8.2
C[C@H](C(=O)O)c1ccc2cc(O)ccc2c1	nt	14.1%	nt	-1.1%	8.5%	nt
COC(=O)c1cn(CCOc2ccccc2)c2ccccc12	-6.1%	-8.7%	-7.2%	26.0%	2.5%	-3.7
FC(F)(F)c1ccccc1-c1nccc(-n2ccnc2)n1	nt	-4.8%	nt	20.2%	12.7%	nt
